This passage reports Potency results from PubChem BioAssay (NCATS).

A number with no mark means an inactive call. How the calls were made is not given here. Where only a bound is given, the exact number is not on record here.
Potency means the concentration at half of the fitted maximal effect.

The experiment relates to HIV-1 nucleocapsid protein NCp7 (binding to TG oligonucleotide). Put plainly: HIV Nucleocapsid (AID 346).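 Further: potency is for inhibitors that block NC binding and lower polarization.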 The conditions noted are these: HIV-1 NC / fluorescein-TGTGTGTG probe, fluorescence polarization. An outline of the steps: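 Reagents dispensed (10 nM TG4xF, 100 nM HIV-1 NC), plates spun, compounds pin-transferred, then incubated 1 hr at room temperature before FP imaging. Buffer: Hepes pH 7.5, 250mM NaCl, 1uM ZnCl2, 100 uM TCEP, 5 mM 2-mercaptoethanol.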
For orientation: Polarisation of emitted light reports the rotation of a fluorescent probe.
In the case of `CN(C)c1ncc2nc(-c3cn(C)c4ccccc34)c(=O)n(C[C@H]3CCCO3)c2n1`, the Potency was over 20 µM.
For `COc1ccccc1CN1CC2(CCN(C(=O)c3cc(C(F)(F)F)cc(C(F)(F)F)c3)CC2)C1` the value was over 20 µM.
For `c1cncc(CNc2ccnc(-c3ccc4c(c3)OCO4)n2)c1`, the Potency is over 20 µM.
With `Cn1cccc1C(=O)N1CCC2(CCCN(Cc3ccncc3)C2)CC1`, the Potency was over 20 µM.
As for `Cc1cccc(CNc2ncncc2-c2ccccc2C(F)(F)F)c1`, the Potency was over 20 µM.
`CC(C)CN1CC2(CCN(S(=O)(=O)c3ccccc3)CC2)C1`: the Potency was over 20 µM.
For `CN1CCN(c2ncc3nc(-c4cn(C)c5ccccc45)c(=O)n(C)c3n2)CC1`, the Potency was over 20 µM.
Consider `COc1ccc(C(=O)N2CCC[C@@]3(CCN(Cc4nccs4)C3)C2)cc1`, for which the Potency was over 20 µM.
Take `COCC(=O)N1CCC2(CCCN(C(=O)Nc3ccccc3)C2)CC1`: the Potency is over 20 µM.
For `O=c1c(-c2cc(F)cc(F)c2)nc2cnc(N3CCNCC3)nc2n1C1CC1`, the Potency was over 20 µM.
In the case of `CN(C)c1ccc(-c2nc(N3CCNCC3)c3ccccc3n2)cc1`, the Potency was over 20 µM.
With `COc1ccc(NC(=O)N2CCCC3(CCN(C(=O)c4cccc(F)c4)CC3)C2)cc1`, the Potency is over 20 µM.
Take `COc1ccccc1-c1cc(N(C)Cc2ccco2)ncn1`: the Potency was over 20 µM.
As to `COc1cccc(Nc2ncc3ncc(=O)n(C[C@H]4CCCO4)c3n2)c1`, the Potency is over 20 µM.
For `O=C(c1ccncc1)N1CCC2(CC1)CCN(c1ccc(-c3ccccc3)cc1)CC2` the value was over 20 µM.
